Reference: ChEMBL document CHEMBL4513135, “CO-ADD screening of IQOG CSIS (Spain) compounds”
Potency and affinity values are given separately.

Experiments:
[1] = test system: Klebsiella pneumoniae; conditions: Concentration 32 ug.mL-1; ASSAY_TEST Inhibition of Bacterial Growth; detection method Absorption (OD600); MEDIA CAMHB; plate type 384well; NBS; CORNING #3640; time 18 hr
[2] = test system: Candida albicans; conditions: 32 ug/mL
[3] = test system: Cryptococcus neoformans; conditions: Concentration 32 ug.mL-1; ASSAY_TEST Inhibition of Fungal Growth; detection method Resazurin; Absorption (OD600-OD570); plate type 384well; NBS; CORNING #3640

Row | SMILES | Inhibition [1] | Inhibition [2] | Inhibition [3]
1 | O=C(O)C(=Cc1ccccc1)NC(=O)c1ccccc1 | 27.9% | 0.44% | -6.77%
2 | CCOC(=O)C1=C(C)Nc2nc3c(c(N)c2C1c1ccc([N+](=O)[O-])cc1)CCCC3.Cl (stereo not given) | 18.29% | 1.72% | -58.17%
3 | Nc1c2c(nc3c1C(c1ccc(Cl)c(Cl)c1)c1ccc4ccccc4c1O3)CCCC2 (stereo not given) | -10.24% | 4.63% | -2.87%
4 | Br.C#CCNCc1ccccc1 | 12.8% | -0.33% | -4.9%
5 | C#CCN(C)Cc1cc2cc(OCCCCC3CCN(Cc4ccccc4)CC3)ccc2n1C | 10.12% | 2.73% | -48.77%
6 | NC(=O)c1cc2cc(OCc3ccccc3)ccc2[nH]1 | 5.14% | 6.4% | -61.34%
7 | CCOC(=O)C1=C(C)Oc2nc3c(c(N)c2C1c1ccc(O)c(OC)c1)CCC3 (stereo not given) | 2.99% | 0.9% | -66.64%
8 | N#Cc1c(N)nc(NC2CCN(Cc3ccccc3)CC2)c(C#N)c1-c1ccccc1 | 9.32% | 2.69% | -66.18%
9 | CCOC(=O)c1c(C)nc(NCC2CCN(Cc3ccccc3)CC2)c(C#N)c1-c1ccccc1 | 9.84% | 2.46% | -54.17%
10 | N#CC1(Br)C(=N)Oc2ccc3ccccc3c2C1c1cccc([N+](=O)[O-])c1 (stereo not given) | 16.38% | 11.2% | -26.58%
11 | CCOC(=O)c1c(C)nc2nc3c(c(N)c2c1-c1ccc(Cl)cc1)CCCCC3 | 1.2% | -0.36% | -57.83%
12 | COc1ccc2c(ccn2C)c1 | 14.15% | 1.33% | -1.95%
13 | Cc1nn(-c2ccccc2)c2ncn3nc(-c4ccccc4)nc3c12 | 14.39% | 1.63% | -1.31%
14 | C#CCN(C)Cc1cc2cc(OCCCC3CCN(Cc4ccc(C#N)cc4)CC3)ccc2n1C | 2.67% | 4.18% | -50.05%
15 | C=C1CN(C)c2ncc(C#N)c(=N)n21 | 0.03% | 0.69% | -57.29%
16 | C=C1CN(Cc2ccccc2)c2c(C#N)c(-c3ccccc3)c(C#N)c(=N)n21 | 17.58% | 2.82% | -53.83%
17 | COc1ccc(C2C(C#N)=C(N)Oc3c2ccc2ccccc32)c(OC)c1 (stereo not given) | 2.23% | 0.21% | -2.04%
18 | C#CCN(C)Cc1cc2cc(OCCC3CCN(Cc4ccccc4)CC3)ccc2n1C.Cl | 16.32% | 3.09% | -83.46%
19 | O=C(N/N=C/Cc1ccccc1)c1cc2ccccc2n1Cc1ccccc1 | 4.61% | 1.98% | -1.83%
20 | C#CCN1CCc2nc3nc(N(C)C)c(C#N)cc3c(N)c2C1 | 15.18% | 3.18% | -99.98%
21 | OCc1c(-c2ccc(Br)cc2)nc2ccccn12 | 16.84% | 4.83% | -4.79%
22 | N#Cc1c(N)nc(NCCC2CCN(Cc3ccccc3)CC2)c(C#N)c1-c1ccccc1 | 5.9% | 4.31% | -17.88%
23 | CCCC(=O)NCc1c(-c2ccc(Cl)cc2)nc2ccccn12 | -10.71% | 1.27% | -9.45%
24 | CC(=O)CCc1c[nH]c2ccccc12 | 20.76% | 1.89% | -0.29%
25 | Cc1ccc(/C=C(\C#N)C(=O)c2ccccc2)cc1 | 11.17% | 1.76% | -10.05%

Row | SMILES | Inhibition [1] | Inhibition [2] | Inhibition [3]
26 | C=CCNc1nc(N)c(C#N)cc1C#N | 12.19% | 3.01% | -39.35%
27 | COc1ccc2c(c1)cc(CN(C)Cc1cn(Cc3ccccc3)nn1)n2C | 5.47% | 2.23% | -55.57%
28 | N#Cc1c(N)nc(O)c(C#N)c1-c1ccccc1 | -0.05% | 5.45% | -42.69%
29 | CCOC(=O)c1cc(C#N)c(N)nc1C | 5.86% | 2.73% | -17.38%
30 | C#CCNc1cccc(F)n1 | 9.96% | -0.33% | -45.04%
31 | Br.C#CCNCC | 7.82% | 3.14% | -9.78%
32 | C/C(=N\NC(=O)c1cc2ccccc2n1Cc1ccccc1)C1CC1 | 4.04% | 0.9% | -0.08%
33 | COc1ccccc1C1C(C#N)=C(N)Oc2c1ccc1ccccc21 (stereo not given) | 8.71% | 1.78% | -34.5%
34 | Cn1c(C(=O)O)cc2ccccc21 | 18.05% | 24.1% | 5.37%
35 | CCOC(=O)C1=C(C)OC(N)=C(C#N)C1c1ccccc1 (stereo not given) | 11.23% | 6.07% | -42.71%
36 | COc1ccc(C2C(C#N)=C(N)Oc3[nH]nc(C)c32)cc1 (stereo not given) | -10.09% | 1.54% | -3.79%
37 | Cc1ccc2nc(Cl)c(/C=N/N)cc2c1 | 10.01% | 15.7% | -3.85%
38 | Cc1nn(-c2ccccc2)c2nc(C)n3nc(-c4ccccc4)nc3c12 | 3.45% | -2.98% | -5.73%
39 | CC(=O)/C=C/C1CCN(Cc2ccccc2)CC1 | 7.64% | 0.43% | -60.96%
40 | CN(C)c1nc2nc3c(c(N)c2c(-c2ccccc2)c1C#N)CCCC3 | 5.15% | 1.47% | -62.72%
41 | O=Cc1c[nH]c2ccccc12 [3-FORMYLINDOLE] | 22.42% | 1.76% | -4.21%
42 | COc1ccccc1C1C(C#N)=C(N)Oc2ccc3ccccc3c21 (stereo not given) | 9.04% | 2.24% | -18.76%
43 | O=C(O)/C(=C\c1ccccc1)NC(=O)c1ccccc1 | 17.85% | 1.39% | -3.88%
44 | N#Cc1c(N)nc(NCc2ccccc2)c(C#N)c1-c1ccccc1 | -1.47% | 0.34% | -28.27%
45 | CC1=NC(=Cc2ccc([N+](=O)[O-])cc2)C(=O)O1 | -0.23% | -0.54% | -1.41%
46 | N#Cc1c(Cl)nc(Cl)c(C#N)c1-c1ccccc1 | 19.31% | 34.6% | -43.27%
47 | C#CCN(C)Cc1cc2cc(OC)ccc2n1C | 12.36% | 5.35% | -77.43%
48 | O=C(NN=Cc1c[nH]c2ccccc12)c1cccc2ccccc12 | 12.1% | 1.76% | -3.56%
49 | CCOC(=O)C1=C(C)NC(N)=C(C#N)C1c1ccc([N+](=O)[O-])cc1 (stereo not given) | 14.21% | 2.04% | -47.11%
50 | COc1nc(Cl)c(C#N)c(-c2ccccc2)c1C#N | 0.27% | 31.9% | -41.05%

Row | SMILES | Inhibition [1] | Inhibition [2] | Inhibition [3]
51 | Cl.ClCCCN1CCCC1 | 2.47% | 8.26% | -0.84%
52 | C=C1CN(C)c2c(C#N)c(-c3ccccc3)c(C#N)c(=O)n21 | -0.48% | 3.72% | -24.16%
53 | N#CC1=C(N)Oc2c(ccc3ccccc23)C1c1c(Cl)cccc1Cl (stereo not given) | 5.34% | -0.77% | -4.89%
54 | CNN=C1N=C(SCc2ccccc2)SC1=O | 8.63% | -0.64% | -3.27%
55 | O=C(COc1ccc2ccccc2c1)NNCc1c[nH]c2ccccc12 | 9.52% | 3.01% | -4.32%
56 | N#CC1(Br)C(=NBr)Oc2ccc3ccccc3c2C1c1cccc([N+](=O)[O-])c1 (stereo not given) | 8.04% | 7.45% | -42.61%
57 | N#CC1=C(N)Oc2ccc3ccccc3c2C1c1ccccc1 (stereo not given) | 9.26% | 1.08% | -36.46%
58 | Cc1ccc(C(O)SNNc2nc(C)nc3c2c(C)nn3-c2ccccc2)cc1 (stereo not given) | 11.05% | -0.04% | -5.24%
59 | CNCc1cc2ccccc2n1C.Cl | 8.53% | 1.26% | -5.12%
60 | Cl.ClCCCC1CCNCC1 | 10.49% | 0.27% | -2.91%
61 | CC(C)(C)OC(=O)Nc1ccccn1 | 24.53% | 0.46% | -68.78%
62 | COc1ccccc1C1c2c(ccc3ccccc23)OC(=N)C1(Br)C#N (stereo not given) | 13.77% | 5.01% | -63.67%
63 | Cn1c(C(=O)O)cc2cc(OCCCC3CCN(Cc4ccccc4)CC3)ccc21 | 12.92% | 6.79% | -100.02%
64 | Cc1nn(-c2ccccc2)c2ncnc(Nc3ccccc3)c12 | 14.62% | 0.48% | -2.23%
65 | C#CCNc1nc(N)c(C#N)cc1C#N | 1.8% | 2.29% | -24.9%
66 | COc1cc(C2c3c(nc4c(c3N)CCCC4)Oc3ccc4ccccc4c32)cc(OC)c1OC (stereo not given) | 23.56% | 1.11% | -4.42%
67 | Cn1ccnc1C1C2=C(CC(C)(C)CC2=O)Oc2nc3c(c(N)c21)CCCC3 (stereo not given) | 9.51% | 1.3% | -60.42%
68 | CN(C)c1ccc(C(=NNC(=O)c2cc3ccccc3[nH]2)c2ccc(N(C)C)cc2)cc1 | -1.36% | -0.9% | -8.51%
69 | N#Cc1cc(C#N)c(N2CCCCC2)nc1Cl | 12.8% | 0.28% | -0.7%
70 | C=C=CCN(C)Cc1cc2ccccc2n1C.O=C(O)C(=O)O | 9.39% | 1.88% | -29.39%
71 | CCOC(=O)C1=C(C)NC(N)=C(C#N)C1c1ccc(OC)cc1 (stereo not given) | 13.36% | 5.45% | -57.77%
72 | CCC(CC)NNC(=O)c1c[nH]c2ccccc12.Cl | 14.64% | 1.1% | 4.78%
73 | Nc1c2c(nc3c1C(c1ccccc1)c1ccc4ccccc4c1O3)CCCC2 (stereo not given) | 7.96% | 0.57% | 5.07%
74 | CC(C)(C)OC(=O)Nc1ccc(Cl)cn1 | 13.6% | -0.26% | -54%
75 | Cc1ccc2[nH]c(=O)c(C=O)cc2c1 | 6.41% | 1.79% | 4.75%
